Screens as filed in PubChem.
PINK1 expr mod: changes PINK1 expression; PINK1 immunofluorescence, high-content cytometry, 24 h; Potency, µM (titrated, usually from 76.6 µM), without a hit: top-dose activation (PINK1 increase), most hits filed as activators; actives 0.2% (n = 410,000); active = well fitted activation curve with a large enough effect; inconclusive = small, poorly fitted or top-dose-only effect; cell line not stated here; note: potency is the fitted concentration of half-maximal effect; % of control where 0% means no effect; nearly all actives have a fitted effect of over 65% in size
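Stable cell line treated 24 h with compounds at 5 concentrations (CCCP controls), then fixed and immunostained for PINK1 plus nuclear and cell stains; PINK1 immunofluorescence quantified by laser-scanning microplate cytometry.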
IL1B secr inh: blocks inflammasome-driven IL-1 beta release; actives 4.7% (n = 360,000); activity change, % at 57.5 µM; AID 743279; THP-1 LPS/ATP IL-1B secretion, AlphaLISA, 16 h; active compounds read low; in the data active = activity change below about -50%; inconclusive = mostly about -30% to -49%; note: % is set by controls: 0 for no effect and ±100 for the full control effect
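THP-1 cells pretreated 1 hr with compounds (up to 57.5 uM final), then stimulated with LPS (250 ng/mL final) plus ATP (1.25 mM final); secreted IL-1B measured by AlphaLISA after 16 hr, decreased signal indicating inhibition.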
MCF10A rereplic: induces DNA re-replication in MCF 10a normal breast cells | MCF 10A DNA re-replication, Hoechst nuclear intensity, 48 h | Potency, µM (top dose mostly 46.1 µM), inactives show at the highest dose activity, positive = re-replication, usual class: activators | actives 2.9% (n = 350,000) | AID 624296; note: potency is the fitted concentration of half-maximal effect; % of control where 0% means no effect; nearly all actives have a fitted effect of over 50% in size
SW480 rereplic: induces DNA re-replication in SW480 colon adenocarcinoma cells | SW480 DNA re-replication, Hoechst DNA content imaging, 48 h | Potency, µM (titrated, usually from 46.1 µM), for inactives: at the highest dose re-replication activation, usual class: activators | actives 1.8% (n = 340,000); note: potency is the fitted concentration of half-maximal effect; % of control where 0% means no effect; nearly all actives have a fitted effect of over 55% in size
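DNA re-replication was detected as more nuclei of elevated Hoechst intensity after 48 hr exposure to compound (23 nL pinned per well of 250 cells).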
ATXN2 expr inh: inhibitors of ATXN2 expression. HEK-293 ATXN2-luciferase reporter, luminescence, 24 h. Potency, µM (series often up to 57 µM), for the others: at the highest dose activity change, negative = inhibition, usual class: inhibitors. actives 0.72% (n = 360,000); note: potency is the fitted concentration of half-maximal effect; % is set by controls: 0 for no effect and ±100 for the full control effect; nearly all actives have a fitted effect of over 55% in size
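ATXN2-luciferase reporter cells (luciferase flanked by upstream and downstream ATXN2 gene portions) were treated 24 h at 37 °C with compounds at up to 57 uM. SteadyGlo luminescence gave expression; GF-AFC fluorescence gave viability.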
ATXN viability: viability counter-screen for ATXN expression inhibitors | Potency, µM (highest dose often 56.7 µM), actives largely listed as cytotoxic | AID 651635 | actives 0.49% (n = 400,000) | S2 cells (HEK-293 line with an ATXN2-luciferase reporter) viability, CellTiter-Fluor protease fluorescence, 24 h; note: potency is the fitted concentration of half-maximal effect; nearly all actives have a fitted effect of over 40% in size
Starred values were filed as active, the others as inactive; i = inactive; ? = inconclusive; nt = not tested or not shown; [ ] = another dose, or the depositor's remark. The list is not random: actives were taken first. Their share in the collection is about 7.1%. Unless noted, calls come from the whole dose curve; as a rule, active = well fitted curve in the direction sought with a large enough effect; inconclusive = small, poorly fitted or top-dose-only effect, or another doubt; inactive = no such curve, though single readings can be large; an effect the other way counts as inactive or inconclusive.

SMILES	PINK1 expr mod	IL1B secr inh	MCF10A rereplic	SW480 rereplic	ATXN2 expr inh	ATXN viability
O=S(Cc1ccccc1)CC(O)(c1ccc(Cl)cc1)c1ccc(Cl)cc1 (centres undefined)	21%[38.3 µM]	-59*	?	?	-7%	i
N#CC(C#N)=C1C=C2C=C(N3CCOCC3)CCC2CC1 (centres undefined)	16µM*	-10	-2%	-1%	-5%	nt
COc1ccc2sc(NC(C)=O)nc2c1	1%	-22	2%	-22%	13%	i
O=C(CC1C(=O)NCCN1Cc1ccc(-c2ccccc2)cc1)NCC1CC1 (centres undefined)	-1%	-54*	5%	?	14%[11.3 µM]	i
COc1ccc(-c2nc(C)c(CCNC(=O)C(=O)Nc3ccccc3F)s2)cc1	0%	nt	nt	nt	7%	i
CCc1cccc(CC)c1NC(=O)N1Cc2[nH]nc(NC(=O)c3ccc(N4CCN(C)CC4)cc3)c2C1	nt	nt	nt	nt	-1%	nt
COc1ccc2c(c1)C(=O)N1[C@H]3c4cc(C)ccc4OC[C@@H]3[C@H](c3ccccc3)[C@]1(C)C(=O)N2	3%	-66*	15µM*	?	?	i
COc1ccc(-n2cnc3cc(C(=O)NCCC4=CCCCC4)ccc32)cc1	0%	nt	nt	nt	?	?
O=C(OCc1cc(=O)n2c(n1)sc1ccccc12)c1ccc(O)cc1	7%	7	-4%	-2%	83%	i
COc1ccccc1NC(=O)Nc1nc(C(N)CC(C)C)cs1 (centres undefined)	13%	-57*	nt	nt	?	?
Cc1ccc2c(CC(=O)Nc3cc(C(F)(F)F)ccc3Cl)coc2c1C	2%	nt	nt	nt	7%	i
CCN(c1ccc(C)c(C)c1)S(=O)(=O)c1ccc2c(c1)CCN2C(=O)CCC(=O)O	?	24	21µM*	?	-10%	i
Cc1ccc(-n2c(=O)c3oc4ccccc4c3n(Cc3ccccc3F)c2=O)cc1C	0%	nt	nt	nt	nt	nt
Cc1ccc(S(=O)(=O)c2nc(-c3cccc(C)c3)oc2N2CCN(c3ccccc3)CC2)cc1	0%	nt	nt	nt	nt	nt
CCC(CO)Nc1ccn2nc(-c3cccs3)cc2n1 (centres undefined)	1%	-50*	nt	nt	27%	i
CCOC(=O)C1(CCOc2ccccc2)CCN(Cc2cnc(C)[nH]2)CC1	-1%	-94*	20%	1%	-7%	i
CN(C)CCCNc1cc(C(C)(C)C)nc2c(-c3ccc(Cl)cc3)cnn12	0%	-105*	?	?	?	nt
CCCCOc1ccc(C(=O)Nc2cccc(-c3nc4cccnc4s3)c2)cc1	2%	nt	nt	nt	nt	nt
NC(=O)c1c(NC(=O)C2COc3ccccc3O2)sc2c1CCN(Cc1ccccc1)C2 (centres undefined)	14%	8	23µM*	?	-32%	nt
Cc1ccc(C(=O)c2oc3ccccc3c2NC(=O)c2cc(-c3cc(C)ccc3O)n[nH]2)cc1	5%	58	1.6µM*	?	-24%	i
CC(=O)Nc1ccc2[nH]c3ccccc3c2c1	nt	-18	-12%	-7%	9%	i
COc1ccc(CC(=O)NCc2ccc3c(c2)CCN3C(=O)c2ccccc2)cc1OC	1%	nt	nt	nt	nt	nt
Cn1c(=O)c(C(=O)COC(=O)c2cc(-c3ccco3)nc3ccccc23)c(N)n(CC2CC2)c1=O	nt	nt	8%	16µM*	nt	nt
CC(O)(COc1ccccc1)c1ccc2c(c1)CN(Cc1ccccn1)CCO2 (centres undefined)	-1%	nt	nt	nt	nt	i
CN(C)C(=O)CNC(=O)CN1C(=O)NC2(CCCc3sccc32)C1=O (centres undefined)	-1%	-65*	-3%	1%	-3%	i
SMILES	PINK1 expr mod	IL1B secr inh	MCF10A rereplic	SW480 rereplic	ATXN2 expr inh	ATXN viability
CSC1=NC(C)(C)C=C(/C=C/c2c(Cl)cccc2Cl)N1	-1%	-97*	?	-2%	8%	i
CCCc1nc(SCC(=O)NC2CCCC2)c2ccccc2n1	-2%	-58*	?	-16%	15%	i
COc1ccc(C(=O)Cn2c(C)nc([N+](=O)[O-])c2Br)cc1	1%	nt	?	5%	?	?
COc1ccc(C(=O)NCc2nnc(SCC(=O)Nc3ccc(F)cc3)n2-c2ccccc2)cc1	2%	nt	nt	nt	?	i
Cc1ccc(-n2ncc3c(NCCC4=CCCCC4)ncnc32)cc1	3%	nt	nt	nt	41%	i
COc1ccc(C2N=C(c3ccccc3)NC(c3ccccc3)=N2)cc1	-1%[38.3 µM]	-29	2.6µM*	?	-17%	?
O=c1cc(N2CCCCC2)c(-c2ccccc2)nn1Cc1c(Cl)cccc1Cl	-2%	-67*	21µM*	19%	?	?
CCCSc1nc2c([nH]1)c(=O)n(C)c(=S)n2C	-1%	2	1%	-9%	-17%	?
OCC1(CCOc2ccccc2)CCN(Cc2ccccc2C(F)(F)F)CC1	15%	-55*	?	2%	-30%	i
Cc1nc2ccc([N+](=O)[O-])cc2nc1C	0%	9	0%	-5%	-3%	i
COc1ccc(CN2CCC3(CC2)c2ccccc2[C@@H](NC(=O)c2ccccc2OC)[C@@H]3O)cc1O	1%	nt	nt	nt	nt	?
CN1C2CCC1/C(=C\c1ccccc1F)C(=O)/C2=C/c1ccccc1F	0%	-101*	?	12%	-36%	?
OCC1(CCOc2ccccc2)CCN(Cc2cn[nH]c2-c2ccc(F)cc2)CC1	-1%	-57*	16%	?	-20%	i
CCOc1ccccc1C(=O)N1CCCCC1CCN1CCOCC1 (centres undefined)	1%	nt	nt	nt	nt	nt
COc1ccc(OC)c(CN2CCCC(c3nc(C)ncc3-c3ccc(F)cc3)C2)c1 (centres undefined)	0%	nt	nt	nt	nt	i
COc1cccc(-c2nc3c(c(SCc4ccccc4Cl)n2)Cc2c(CO)cnc(C)c2O3)c1	-2%	nt	nt	nt	-4%	?
c1ccc(-c2nnc3oc(-c4cccs4)nn23)cc1	-1%	-104*	nt	nt	nt	?
CC(C)(C)c1ccc(S(=O)(=O)NCC(=O)N2CCCC2)cc1	-2%	-10	-3%	5.8µM*	-7%	i
O=c1[nH]c(-c2ccccc2)nc2sc(-c3ccccc3)cc12	5%	-8	10µM*	2.9µM*	69%	nt
COc1ccc(Cl)cc1NC(=O)CN(c1cccc(C)c1C)S(C)(=O)=O	0%	nt	nt	nt	?	i
COc1ccccc1-c1oc2ccccc2c1-c1ccc2c(c1)OCO2	11%	21	?	-5%	3%	i
